Experiment [1] is described as follows: qHTS assay to identify small molecule antagonists of the sonic hedgehog signaling (Shh) pathway (AID 1259369). Note: nearly all actives have a fitted effect of over 45% in size. Note: potency is the fitted concentration of half-maximal effect. The procedure, abridged:
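Conditioned medium drives Shh signalling in 3T3Gli1-Luc cells; compounds in DMSO co-applied, 24hr at 37 C, then luciferase luminescence.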
Background: Quantitative high-throughput screening tests each substance at several concentrations.

Experiment [2] concerns the target Estrogen receptor beta (Homo sapiens) (UniProt Q92731). In words: qHTS assay to identify small molecule agonists of the estrogen receptor beta (ER-beta) signaling pathway (AID 1259377; active = well fitted activation curve with a large enough effect in the signal ratio in the repeat runs, not every such curve was filed as active; the % refers to the signal ratio). The method in brief: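 HEK293T ER-beta-UAS-bla; 2% charcoal-stripped FBS; cells pre-incubated 6 hr, compound 16 hr, 37C/5% CO2; LiveBLAzer B/G FRET substrate 2 h RT; fluorescence intensity read.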

Experiment [3] has the same target. As to the kind of experiment: qHTS assay to identify small molecule antagonists of the estrogen receptor beta (ER-beta) signaling pathway (AID 1259378; active = well fitted inhibition curve with a large enough effect in the signal ratio in the repeat runs, not every such curve was filed as active; the % refers to the signal ratio). The procedure, abridged: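 Antagonist mode: compounds added to beta-lactamase reporter HEK293T ER-beta-UAS cells stimulated with E2 (1nM final), 16 hr at 37C. LiveBLAzer B/G FRET substrate, 2 hours room temperature, fluorescence read-out.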

A short description of experiment [4]: qHTS assay to identify small molecule agonists of the androgen receptor (AR) signaling pathway in the presence of an antagonist - cell viability counter screen (AID 1259379; active = well fitted curve in the direction sought with a large enough effect in the repeat runs; an effect the other way counts as inactive or inconclusive;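 note: MDA-kb2 human breast cancer cells carrying an MMTV luciferase reporter; series mostly up to about 92 µM; nearly all actives have a fitted effect of over 25% in size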). The procedure, abridged: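 A CellTiter-Fluor read-out measured viability of MDA-kb2 reporter cells (MMTV promoter with AR and GR response elements). Treatment: nilutamide 3.0uM final with compounds at 15 concentrations, 16 hr, 37C, 0% CO2.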

Experiment [5] can be described thus: qHTS assay to identify small molecule agonists of the estrogen receptor beta (ER-beta) signaling pathway - cell viability counter screen (AID 1259380; active = well fitted curve in the direction sought with a large enough effect in the repeat runs; an effect the other way counts as inactive or inconclusive; note: nearly all actives have a fitted effect of over 30% in size; note: potency is the fitted concentration of half-maximal effect). The method in brief: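 Cells used were ER-beta-UAS-bla HEK293T in medium with 2% charcoal-stripped FBS. They were treated for 16 hr at 37C. Viability came from CellTiter-Glo luminescence.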
Experiment [6] deals with Estrogen receptor (Homo sapiens) (UniProt P03372). As to the kind of experiment: qHTS assay to identify small molecule agonists of the estrogen receptor alpha (ER-alpha) signaling pathway in the presence of an antagonist (AID 1259383). Note: top concentration of the series differs between compounds; nearly all actives have a fitted effect of over 15% in size. The method in brief:
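Using VM7Luc4E2 cells seeded 24hr before treatment, antagonist ICI-182,780 (10.0nM final) was added, followed by compounds at 15 concentrations. Plates incubated 22hr; ONE-Glo luminescence quantified reporter activity.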

Experiment [7] is described as follows: qHTS assay to identify small molecule agonists or antagonists of the thyroid stimulating hormone receptor (TSHR) signaling pathway - wild type cell line counter screen (AID 1259384). The method in brief: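 Counter screen in untransfected Hek293: compounds (15-point titration, triplicate) plus phosphodiesterase inhibitor Ro20-1724 added after 18 h plating; 30 min RT. Intracellular cAMP via competitive d2/cryptate immunoassay, 1 h incubation.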

In experiment [8] the target is Thyrotropin receptor (Homo sapiens) (UniProt P16473). As to the kind of experiment: qHTS assay to identify small molecule antagonists of the thyroid stimulating hormone receptor (TSHR) signaling pathway (AID 1259385). Note: nearly all actives have a fitted effect of over 20% in size. The procedure, abridged: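 Antagonist mode: compound-treated TSHR-expressing HEK293 cells were stimulated with 1.5 ng/mL TSH (final) in presence of Ro20-1724 for 30 min at RT. HTRF cAMP detection after 1 h; each compound tested at 15 concentrations, triplicate.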

A short description of experiment [9]: qHTS assay to identify small molecule agonists of the estrogen receptor alpha (ER-alpha) signaling pathway in the presence of an antagonist - cell viability counter screen (AID 1259386; active = well fitted curve in the direction sought with a large enough effect in the repeat runs; an effect the other way counts as inactive or inconclusive;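 note: series mostly up to about 92 µM; cells exposed to compounds for 22 h at 37 °C before the viability read; nearly all actives have a fitted effect of over 30% in size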). The procedure, abridged: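 ICI-182,780 at 10.0nM final accompanies the compound titration (15 concentrations, 22hr, 37C) on VM7Luc4E2 cells. The CellTiter-Fluor fluorescence readout runs in the same wells as the luciferase assay.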

Experiment [10] deals with Progesterone receptor (Homo sapiens) (UniProt P06401). As to the kind of experiment: qHTS assay to identify small molecule agonists of the progesterone receptor (PR) signaling pathway (AID 1346784). Note: nearly all actives have a fitted effect of over 30% in size. The method in brief:
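Beta-lactamase reporter read-out: after 16 hr compound treatment at 37C and a further 2 hr at room temperature with LiveBLAzer B/G FRET substrate, fluorescence was measured in PR-UAS-bla HEK 293T cells grown in 2% charcoal-stripped serum.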

The target is the same in experiment [11]. As to the kind of experiment: qHTS assay to identify small molecule antagonists of the progesterone receptor (PR) signaling pathway (AID 1346795; active = well fitted inhibition curve with a large enough effect in the signal ratio in the repeat runs, not every such curve was filed as active; the % refers to the signal ratio). The procedure, abridged:
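Read-out is fluorescence from the LiveBLAzer B/G FRET substrate, cleaved by a UAS-controlled beta-lactamase in PR-UAS-bla HEK293T cells after 16 hr exposure to compound plus 1 nM promegestone (final), followed by 2 hr at room temperature.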

A short description of experiment [12]: qHTS assay to identify small molecule antagonists of the progesterone receptor (PR) signaling pathway - cell viability counter screen (AID 1346798; active = well fitted curve in the direction sought with a large enough effect in the repeat runs; an effect the other way counts as inactive or inconclusive; note: series mostly up to about 92 µM; nearly all actives have a fitted effect of over 50% in size). The procedure, abridged: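 HEK293T PR-UAS-bla, 2% charcoal-stripped FBS; 4 hr pre-plate; cpd + R5020, 16 h 37C; LiveBLAzer read first; then CellTiter-Glo 30 min RT, luminescence.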
The nature of experiment [13]: qHTS assay to identify small molecule agonists of the progesterone receptor (PR) signaling pathway - cell viability counter screen (AID 1346799). Note: nearly all actives have a fitted effect of over 45% in size. The method in brief: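 Luminescence from CellTiter-Glo, added after the beta-lactamase FRET read in the same wells, gave cytotoxicity in PR-UAS-bla HEK293T cells treated with compounds for 16 hr at 37C.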
Experiment [14] in a line: qHTS assay to identify small molecule agonists of the TGF-beta/Smad signaling pathway - cell viability counter screen (AID 1346829; active = well fitted curve in the direction sought with a large enough effect in the repeat runs; an effect the other way counts as inactive or inconclusive; note: top concentration of the series differs between compounds; nearly all actives have a fitted effect of over 45% in size). The method in brief: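 SBE-bla HEK 293T cells plated overnight, compound exposure 5 hr at 37 C. Viability read in the same wells by CellTiter-Glo luminescence after 30 min at room temperature, following the beta-lactamase read.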
Experiment [15] in a line: qHTS assay to identify small molecule agonists of the TGF-beta/Smad signaling pathway (AID 1346859; active = well fitted activation curve with a large enough effect in the signal ratio in the repeat runs, not every such curve was filed as active; the % refers to the signal ratio; note: series mostly up to about 77 µM). The procedure, abridged: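 SBE-bla HEK 293T, 4,000 cells/well, plated o/n; cpd in DMSO, 5 hr, 37 C/5% CO2; B/G FRET substrate 2 hr RT; ex 405, em 460/530 nm.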
The target of experiment [16] is Thyrotropin-releasing hormone receptor (Homo sapiens) (UniProt P34981). In words: qHTS assay to identify small molecule antagonists of the thyrotropin-releasing hormone receptor (TRHR) signaling pathway (AID 1346877; active = well fitted inhibition curve with a large enough effect in the repeat runs, not every such curve was filed as active; note: series mostly up to about 51 µM). The method in brief:
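Screening used HEK293 cells engineered with TRHR, with a brief 5 min room-temperature compound exposure preceding addition of TRH to 1 nM. The read-out was kinetic calcium-dye fluorescence, concentration-response from 15 doses in triplicate.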

Experiment [17] shares this target. As to the kind of experiment: qHTS assay to identify small molecule agonists of the thyrotropin-releasing hormone receptor (TRHR) signaling pathway (AID 1346891). Note: series mostly up to about 58 µM. The method in brief: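 Intracellular calcium rise, read as fluorescence every second for 3 min, served as the agonist signal in dye-loaded HEK293 cells expressing TRHR; each compound ran at 15 concentrations in triplicate.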

Experiment [18] can be described thus: qHTS assay to identify small molecule antagonists of the TGF-beta/Smad signaling pathway - cell viability counter screen (AID 1346824; active = well fitted curve in the direction sought with a large enough effect in the repeat runs; an effect the other way counts as inactive or inconclusive; note: nearly all actives have a fitted effect of over 50% in size). The method in brief:
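Cytotoxicity counter-screen run in the same wells as the beta-lactamase Smad reporter read: CellTiter-Glo luminescence after 30 min at room temperature. HEK 293T SBE-bla cells had 5 hr compound exposure at 37 C with TGF-beta1 (0.25 ng/mL stock).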

Experiment [19] in a line: qHTS assay to identify small molecule antagonists of the estrogen receptor beta (ER-beta) signaling pathway - cell viability counter screen (AID 1259382; active = well fitted curve in the direction sought with a large enough effect in the repeat runs; an effect the other way counts as inactive or inconclusive; note: series mostly up to about 92 µM; nearly all actives have a fitted effect of over 55% in size). The method in brief:
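Agonist-stimulated (1nM E2) ER-beta-UAS-bla HEK293T cells are incubated with library compounds for 16 hr at 37C. Cell viability is then assessed in the reporter-assay wells by adding CellTiter-Glo and reading luminescence after 30 min.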

A number with no mark means an inactive call. Inconclusive results are not listed. The source made the active and inactive calls. Unless noted, calls come from the whole dose curve.

Estrogen receptor (Homo sapiens), sequence (P03372 whole entry, looked up): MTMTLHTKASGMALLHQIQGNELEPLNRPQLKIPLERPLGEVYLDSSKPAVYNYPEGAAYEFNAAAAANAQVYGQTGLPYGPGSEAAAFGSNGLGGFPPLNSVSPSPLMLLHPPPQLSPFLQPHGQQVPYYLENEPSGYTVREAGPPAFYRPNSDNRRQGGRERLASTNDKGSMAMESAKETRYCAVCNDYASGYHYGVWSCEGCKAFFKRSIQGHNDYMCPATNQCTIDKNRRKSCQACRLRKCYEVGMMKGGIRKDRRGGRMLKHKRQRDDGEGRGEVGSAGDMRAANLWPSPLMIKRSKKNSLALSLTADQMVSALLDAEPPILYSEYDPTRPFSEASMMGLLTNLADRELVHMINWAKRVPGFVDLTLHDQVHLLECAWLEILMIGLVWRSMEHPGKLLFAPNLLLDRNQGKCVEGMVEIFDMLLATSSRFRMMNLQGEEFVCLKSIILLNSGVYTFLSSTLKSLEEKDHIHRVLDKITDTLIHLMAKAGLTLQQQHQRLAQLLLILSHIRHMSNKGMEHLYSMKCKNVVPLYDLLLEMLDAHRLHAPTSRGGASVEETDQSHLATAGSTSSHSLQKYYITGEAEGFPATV
Estrogen receptor beta (Homo sapiens), sequence (Q92731 whole entry, looked up): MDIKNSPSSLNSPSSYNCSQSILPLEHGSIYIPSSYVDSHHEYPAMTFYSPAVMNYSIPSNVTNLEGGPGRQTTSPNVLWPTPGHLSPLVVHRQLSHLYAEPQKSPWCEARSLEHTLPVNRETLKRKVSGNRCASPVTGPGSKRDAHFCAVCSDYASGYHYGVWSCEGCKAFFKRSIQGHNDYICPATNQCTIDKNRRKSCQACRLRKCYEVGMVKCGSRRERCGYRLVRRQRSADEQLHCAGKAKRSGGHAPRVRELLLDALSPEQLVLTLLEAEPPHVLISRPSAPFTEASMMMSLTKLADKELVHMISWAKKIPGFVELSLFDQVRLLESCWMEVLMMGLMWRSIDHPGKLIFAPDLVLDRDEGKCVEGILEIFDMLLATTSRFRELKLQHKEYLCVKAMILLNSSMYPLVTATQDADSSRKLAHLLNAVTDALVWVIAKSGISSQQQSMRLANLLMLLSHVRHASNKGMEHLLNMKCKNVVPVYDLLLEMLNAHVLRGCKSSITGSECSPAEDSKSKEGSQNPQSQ
Thyrotropin-releasing hormone receptor (Homo sapiens), sequence (P34981 whole entry, looked up): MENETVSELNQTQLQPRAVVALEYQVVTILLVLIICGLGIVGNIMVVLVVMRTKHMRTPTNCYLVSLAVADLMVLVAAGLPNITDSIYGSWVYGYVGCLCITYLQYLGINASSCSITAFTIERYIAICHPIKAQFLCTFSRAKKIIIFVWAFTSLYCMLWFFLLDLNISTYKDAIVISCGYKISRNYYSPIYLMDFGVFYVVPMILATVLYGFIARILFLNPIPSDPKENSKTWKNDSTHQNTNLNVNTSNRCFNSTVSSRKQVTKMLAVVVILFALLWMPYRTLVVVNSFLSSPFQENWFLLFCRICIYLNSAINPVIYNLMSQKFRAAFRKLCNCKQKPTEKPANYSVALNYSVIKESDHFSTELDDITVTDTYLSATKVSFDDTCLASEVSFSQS
Progesterone receptor (Homo sapiens), sequence (P06401 whole entry, looked up): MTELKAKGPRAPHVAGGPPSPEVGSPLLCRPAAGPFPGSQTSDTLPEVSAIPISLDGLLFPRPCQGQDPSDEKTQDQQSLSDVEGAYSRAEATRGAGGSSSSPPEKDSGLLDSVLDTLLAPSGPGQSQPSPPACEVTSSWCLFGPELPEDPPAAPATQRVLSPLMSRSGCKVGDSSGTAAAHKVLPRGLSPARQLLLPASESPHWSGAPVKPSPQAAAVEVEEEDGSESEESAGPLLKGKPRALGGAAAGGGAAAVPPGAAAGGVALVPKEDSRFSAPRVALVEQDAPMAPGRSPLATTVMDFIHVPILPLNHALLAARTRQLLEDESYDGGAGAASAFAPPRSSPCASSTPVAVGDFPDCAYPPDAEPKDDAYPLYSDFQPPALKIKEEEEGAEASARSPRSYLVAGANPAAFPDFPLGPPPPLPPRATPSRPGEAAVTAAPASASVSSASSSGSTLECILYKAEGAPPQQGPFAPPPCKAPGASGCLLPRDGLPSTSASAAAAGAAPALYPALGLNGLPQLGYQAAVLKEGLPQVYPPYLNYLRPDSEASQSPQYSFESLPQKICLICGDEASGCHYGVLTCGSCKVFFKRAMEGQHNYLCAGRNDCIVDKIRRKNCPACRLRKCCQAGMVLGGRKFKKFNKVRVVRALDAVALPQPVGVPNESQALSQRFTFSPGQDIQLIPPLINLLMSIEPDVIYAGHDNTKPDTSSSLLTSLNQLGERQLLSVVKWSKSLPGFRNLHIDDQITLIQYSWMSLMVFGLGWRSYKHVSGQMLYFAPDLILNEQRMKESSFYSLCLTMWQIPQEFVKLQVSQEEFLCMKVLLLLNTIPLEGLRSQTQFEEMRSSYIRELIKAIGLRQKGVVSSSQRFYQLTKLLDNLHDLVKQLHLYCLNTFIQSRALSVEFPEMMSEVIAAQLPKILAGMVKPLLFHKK
Thyrotropin receptor (Homo sapiens), sequence (P16473 whole entry, looked up): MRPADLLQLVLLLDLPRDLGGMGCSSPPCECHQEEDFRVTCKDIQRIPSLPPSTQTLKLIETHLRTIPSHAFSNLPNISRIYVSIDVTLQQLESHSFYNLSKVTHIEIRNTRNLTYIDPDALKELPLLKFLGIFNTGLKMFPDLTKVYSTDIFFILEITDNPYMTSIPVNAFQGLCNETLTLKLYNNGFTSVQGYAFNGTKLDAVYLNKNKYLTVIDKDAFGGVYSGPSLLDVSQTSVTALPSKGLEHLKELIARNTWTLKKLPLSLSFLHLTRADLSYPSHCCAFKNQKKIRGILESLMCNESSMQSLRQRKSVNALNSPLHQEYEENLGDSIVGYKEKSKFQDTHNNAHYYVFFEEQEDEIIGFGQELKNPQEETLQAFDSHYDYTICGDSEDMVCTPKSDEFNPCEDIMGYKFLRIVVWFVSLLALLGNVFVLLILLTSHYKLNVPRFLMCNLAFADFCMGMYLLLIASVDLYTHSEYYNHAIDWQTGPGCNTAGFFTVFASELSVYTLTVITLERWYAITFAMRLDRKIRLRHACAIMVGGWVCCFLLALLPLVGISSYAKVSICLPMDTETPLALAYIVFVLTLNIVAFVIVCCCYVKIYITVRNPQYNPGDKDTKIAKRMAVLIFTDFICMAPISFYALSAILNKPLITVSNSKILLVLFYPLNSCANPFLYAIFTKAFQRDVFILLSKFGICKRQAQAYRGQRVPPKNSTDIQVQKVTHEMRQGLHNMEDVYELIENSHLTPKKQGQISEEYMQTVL

As for `C=CCCCCCC`, the Potency in experiment [1] is 58.9 µM (active). Besides, the Potency result in experiment [2], in experiment [3], in experiment [4], in experiment [5], in experiment [6] and in [7] was “inactive” each time. In addition, the Potency entry in experiment [8], in [9], in experiment [11], in experiment [12], in experiment [13] and in experiment [14] was “inactive” in each case. Besides, in experiment [17], the Potency result was “inactive”. Moreover, the compound was called inactive in experiment [10], in experiment [15] and in [16].

As to `NCc1ccccc1`, the Potency entry in experiment [1], in experiment [2], in [3], in experiment [4], in [5] and in [7] was “inactive” in each case. In addition, the Potency entry in [8], in [9], in [11], in experiment [12], in [13] and in experiment [18] was “inactive” in each case. Also, the Potency entry in experiment [14] and in experiment [17] was “inactive” in each case. Moreover, the call in experiment [10] and in experiment [15] was inactive.

For the compound `CC(=O)OC/C=C/c1ccccc1`, the Potency result in [1], in experiment [2], in [3], in experiment [4], in experiment [19] and in [7] was “inactive” in each case. Moreover, the Potency result in [8], in experiment [9], in [11], in experiment [13], in experiment [18] and in experiment [14] was “inactive” each time. Also, the Potency entry in [17] was “inactive”. The call in [10], in experiment [15] and in experiment [16] was inactive.

`CCN1CCC[C@H]1CNC(=O)c1c(OC)ccc(Br)c1OC`: the Potency entry in experiment [1], in experiment [2], in experiment [3], in [5], in experiment [19] and in experiment [6] was “inactive” in each case. Also, the Potency entry in [7], in experiment [8], in experiment [9], in experiment [11], in experiment [12] and in experiment [18] was “inactive” throughout. Further, the Potency entry in [14] is “inactive”. The compound was called inactive in experiment [10] and in experiment [15].

Turning to `CCCC(=O)OCC`, the Potency in experiment [1] is 68.6 µM (active). Besides, the Potency entry in experiment [2], in experiment [3], in experiment [4], in experiment [19], in experiment [6] and in experiment [7] was “inactive” in each case. The Potency entry in experiment [8], in experiment [9], in experiment [11], in [12], in [13] and in [14] was “inactive” in each case. Moreover, the Potency entry in [17] was “inactive”. Moreover, the compound was called inactive in experiment [10], in experiment [15] and in [16].

Take `Cc1c(Cn2ccnc2)c2ccccc2n1CCC(=O)O`: the Potency result in [1], in experiment [2], in [3], in experiment [5], in experiment [19] and in [7] was “inactive” in each case. The Potency entry in experiment [8], in experiment [9], in experiment [11], in [12], in experiment [13] and in [18] was “inactive” throughout. Besides, in experiment [14], the Potency result was “inactive”. Besides, the compound was classed as inactive in experiment [10] and in [15].

In the case of `Cc1cccc(C(C)(C)C)c1O`, the Potency entry in experiment [1], in experiment [2], in [3], in [4], in experiment [19] and in experiment [6] was “inactive” throughout. The Potency entry in [9], in experiment [11], in [12], in [13], in experiment [14] and in experiment [17] was “inactive” each time. For the same compound, the compound was classed as inactive in [10] and in experiment [15].

For `O=C(O)C(c1ccc(Cl)cc1)c1ccc(Cl)cc1`, the Potency entry in [1], in experiment [2], in experiment [3], in experiment [4], in experiment [6] and in [7] was “inactive” throughout. For the same compound, the Potency entry in [8], in experiment [9], in [11], in experiment [14] and in experiment [17] was “inactive” each time. The Potency in experiment [5] was 61.1 µM (active). Further, the compound was called inactive in experiment [10] and in experiment [15].

In the case of `Cc1ncsc1CCO`, the Potency entry in experiment [1], in experiment [2], in experiment [3], in [4], in [19] and in experiment [6] was “inactive” each time. For the same compound, the Potency entry in experiment [7], in experiment [8], in experiment [9], in [11], in [12] and in experiment [13] was “inactive” throughout. Besides, the Potency result in experiment [18], in experiment [14] and in experiment [17] was “inactive” each time. The outcome in experiment [15] and in [16] was inactive.

These data come from PubChem BioAssay (Tox21).
